The text below walks through data of PubChem BioAssay AID485364 (National Center for Advancing Translational Sciences (NCATS), 2010).

Hit rate of the full screen: of about 360,000 compounds, about 11,000 (3.1%) were called active. Where a call stands in place of a potency, no number is given. Another 4% or so got no clear call; they are omitted. The full list was thinned out, with actives kept by preference. Values without a mark were called inactive. The call rests on the fitted dose curve; in most records, active means well fitted inhibition curve with a large enough effect; inconclusive means small, poorly fitted or top-dose-only effect; inactive means no such curve, though single readings can be large or run the other way.
Potency means the concentration at half of the fitted maximal effect.

For the assay, the target named is Schistosoma mansoni thioredoxin glutathione reductase (TGR) (UniProt Q962Y6). Put plainly: qHTS Assay for the Inhibitors of Schistosoma Mansoni Peroxiredoxins. Further: nearly all actives have a fitted effect of over 60% in size. Conditions: purified TGR, DTNB reduction, TNB absorbance 405 nm; series mostly up to 114 µM. In outline:
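Kinetic colorimetric format: TGR-catalysed, NADPH-driven DTNB reduction monitored via TNB absorbance. Enzyme dispensed at 20 nM; compound exposure 15 min at room temperature before reaction start.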
In general terms: qHTS replaces the single test concentration by a dilution series.
For `Cc1ccccc1CS(=O)(=O)CC1Nc2ccc(C(=O)NCc3ccc(Cl)cc3)cc2NC1=O` (configuration not stated), the Potency result was “inactive”. As for `Cc1ccc(O)c(NC(=O)c2cc(-c3ccc(F)cc3)no2)c1`, the Potency result was “inactive”. On the same count and under the same terms, under `O=C(NC(=S)NC1CCSC1=O)c1ccccc1F` (configuration not stated) stands “inactive”.

As to `Cc1ccc2onc(CC(=O)N3CCN(c4ccc(Cl)cc4)CC3)c2c1`, the Potency result is “inactive”. The same measure, in the same setting: under `O=C1C2C3C=CC(C4CC34)C2C(=O)N1/N=C/c1ccc(-c2ccccc2[N+](=O)[O-])o1` (configuration not stated) stands “inactive”.

Turning to `CCOc1cc(C2C(C(=O)OC)=CN(C3CCCC3)C=C2C(=O)OC)cc(Br)c1O`, the Potency is 56.2 µM (active). Turning to `C#CC(C)(CC)NC(=O)Cn1nnc(-c2ccc(OCc3c(F)cccc3Cl)cc2)n1` (configuration not stated), the Potency entry is “inactive”.

In the case of `COc1cc2c(cc1OC)CC1(CCCCC1)N=C2`, the Potency entry is “inactive”.

Regarding `C=C(C)C(=O)O[C@H]1C/C(C)=C\C(=O)/C=C(\C)[C@H](O)[C@@H]2OC(=O)C(=C)[C@@H]21`, the Potency is 3.55 µM (active). The same measure, in the same setting: under `CC1=C(C)C(=O)OC(C(C)C2CCC3C4CC=C5CC(OC6OC(COC7OC(CO)C(O)C(O)C7O)C(O)C(O)C6O)CC(O)C5(C)C4CCC23C)C1` (configuration not stated) stands “inactive”; under `C=CCn1c(SCC(=O)/C(C#N)=C(\C)N)nc2sc(C)c(C)c2c1=O`, “inactive”; under `COc1ccccc1CNC(=O)C(=O)NCC(c1ccco1)S(=O)(=O)c1ccc(F)cc1` (configuration not stated), 10 µM (active).

Turning to `COc1ccc(NC(=O)Cn2c(=O)n(Cc3ccc(C(=O)NCc4ccccc4Cl)cc3)c(=O)c3ccccc32)cc1`, the Potency entry is “inactive”.

As for `O=C(O)CN(Cc1ccco1)S(=O)(=O)c1ccccc1`, the activity change, negative = inhibition was -3.68% [at 11.4 µM]. Take `COc1ccc(S(=O)(=O)/N=C2\C=C(NS(=O)(=O)c3ccccc3)C(=O)c3ccccc32)cc1`: the Potency is 35.5 µM (active). Same read-out and setting: under `Cc1ccc(S(=O)(=O)N2CCN(CC(=O)N/N=C/c3ccc(Br)s3)CC2)cc1` stands “inactive”; under `CCCCC12CN3CC(C)(CN(C1)C3c1ccc(O)c(OC)c1)C2=O` (configuration not stated), “inactive”; under `COc1ccc2c(CNCCc3ccccc3C)c(C(=O)O)n(Cc3ccccc3C)c2c1`, “inactive”. Still for that read-out and setting: under `O=C(CS(=O)(=O)c1ccccc1)Nc1ccc(S(=O)(=O)Nc2ccccn2)cc1` stands “inactive”; under `CCOC(=O)CN(C)Cc1c[nH]c2ccccc12`, 35.5 µM (active); under `COc1cccc(NC(=O)COC(=O)/C=C/c2ccco2)c1`, 31.6 µM (active). The same measure, in the same setting: under `C=CCn1c(SCc2c(C)noc2C)nc2sc3c(c2c1=O)CCC(C)C3` (configuration not stated) stands “inactive”. As for `COc1ccc(Nc2cc(C(=O)NCCCN(C)c3ccccc3)c3ccccc3n2)c(OC)c1`, the Potency entry was “inactive”. The same measure, in the same setting: as for `CCN(CC(=O)NCc1ccco1)S(=O)(=O)c1ccc(F)cc1`, the entry is “inactive”. On the same count and under the same terms, under `CCCCN(CC(=O)Nc1cccc(S(=O)(=O)N2CCCC2)c1)Cc1nc2ccccc2c(=O)[nH]1` stands 22.4 µM (active); under `C/C(=N\NC(=O)c1cc(-c2ccc(O)cc2)nc2ccccc12)c1cccnc1`, “inactive”; under `CC(Sc1oc(-c2ccco2)nc1S(=O)(=O)c1ccc(Br)cc1)c1ccccc1` (configuration not stated), “inactive”.

Turning to `COc1ccccc1NC(=O)CCN1CCN(c2ccc(Cl)cc2)CC1`, the Potency result was “inactive”. For `Cc1ccc(-c2cc(C(=O)N/N=C/C=C/c3ccco3)c3ccccc3n2)cc1C`, the Potency is 39.8 µM (active).

Turning to `Cc1c(C(=O)O)cccc1-n1c(C)cc(/C=C2\C(=O)NC(=O)N(c3ccc4c(c3)OCO4)C2=O)c1C`, the Potency was 14.1 µM (active). Regarding `CC1=C(C/C=C(\C)CCCC(C)CCCC(C)CCCC(C)C)C(=O)c2ccccc2C1=O` (configuration not stated), the Potency is 28.2 µM (active).

With `COc1ccc(Nc2ncc(C(=O)Nc3cc(C)ccc3OC)c3ccccc23)cc1`, the Potency result was “inactive”. For the compound `CC1CCN(S(=O)(=O)c2ccc3c(ccn3CCC(=O)NCc3ccc(N(C)C)cc3)c2)CC1`, the Potency entry is “inactive”. For the compound `CCOC(=O)c1ccc(NC(=O)C2CC(=O)N(c3ccc(C(C)C)cc3)C2)cc1` (configuration not stated), the Potency result was “inactive”. The same measure, in the same setting: under `Brc1ccc2c(c1)NC(c1cccnc1)=NC(c1ccccc1)=N2` stands “inactive”. Same read-out and setting: as for `CC(C)c1ccc(NC(=O)c2ccc3c(O)c(S(=O)(=O)c4ccccc4)c(=O)[nH]c3c2)cc1`, the entry is “inactive”. For the compound `CCOC(=O)c1cc2c(=O)n3ccccc3nc2n(CC2CCCO2)c1=NC(=O)c1ccc(C(C)(C)C)cc1` (configuration not stated), the Potency entry was “inactive”. Same read-out and setting: under `COc1ccccc1N1CCN(C(=O)C2CCN(S(=O)(=O)c3c(C)noc3/C=C/c3ccc(C)cc3)CC2)CC1` stands “inactive”; under `CN(Cc1ccccc1)C(=O)CCS(=O)(=O)c1cc(Br)cc2c1N(C(=O)C1CC1)CC2`, “inactive”; under `Cc1ccc(NC(=O)CCC(=O)c2ccc(Br)cc2)cc1`, “inactive”. Regarding `Cc1ccc(CCNC(=O)c2ccc3c(c2)N(Cc2cc(C)ccc2C)C(=O)c2ccccc2S3=O)cc1` (configuration not stated), the Potency entry was “inactive”. Turning to `COc1ccc(S(=O)(=O)NC(CC(=O)NCc2ccccc2OC)c2ccco2)cc1` (configuration not stated), the Potency entry is “inactive”.

Consider `CCc1ccc(N(CC)C(=O)CCn2cnc3onc(-c4ccc(F)cc4)c3c2=O)cc1`, for which the Potency entry is “inactive”.

`COc1cc2c(=O)c(S(=O)(=O)c3ccc(C(C)C)cc3)cn(Cc3ccccc3C)c2cc1OC`: the Potency entry was “inactive”.

On to `O=C(CCn1c(=O)c2sccc2n(Cc2ccc(F)cc2)c1=O)NCc1ccc2c(c1)OCO2`, for which the Potency result is “inactive”. Same read-out and setting: under `COc1ccc(S(=O)(=O)NCc2cccn2Cc2cccc(C)c2)cc1` stands “inactive”; under `COc1ccc(-n2c(SCC(=O)NCc3cccs3)nnc2-c2ccoc2C)cc1`, 39.8 µM (active); under `O=C(CC1C(=O)NCCN1CC(c1ccccc1)c1ccccc1)NCC1CCOCC1` (configuration not stated), “inactive”. Take `Cc1ccccc1CNC(=O)CCc1cn(Cc2ccccc2C)c2ccccc12`: the Potency entry is “inactive”. In the case of `COc1ccccc1CNC(=O)Cn1nc(C)c2nn(-c3ccc(Cl)cc3)c(C)c2c1=O`, the Potency result is “inactive”. Same read-out and setting: under `COc1cccc(OCCn2c(-c3ccc(Br)cc3)nc3ccccc3c2=O)c1` stands “inactive”. On the same count and under the same terms, under `CNc1ccc(-c2nc(-c3ccccc3C)no2)cc1[N+](=O)[O-]` stands “inactive”; under `CN1C(=O)/C(=C/c2ccco2)SC1=Nc1cccc(C(=O)O)c1`, 14.1 µM (active). The same measure, in the same setting: as for `CCCOc1ccc(C2c3c(-c4ccccc4O)n[nH]c3C(=O)N2Cc2cccnc2)cc1` (configuration not stated), the entry is “inactive”. In the case of `Cc1c(C(=O)Nc2cccc(Cl)c2)oc2ccc(S(=O)(=O)N3CCOCC3)cc12`, the Potency entry was “inactive”. Still for that read-out and setting: as for `CCC1=Nc2cc(C(=O)NCCCN3CCOCC3)ccc2Sc2ccc(Br)cc21`, the entry is “inactive”; as for `CC1C(=O)Nc2ccc(S(=O)(=O)N3CCN(c4ccccc4F)CC3)cc2NC1=O` (configuration not stated), “inactive”; as for `O=C(Nc1ccc(Cl)cc1)c1cccc(OC(=S)N2CCOCC2)c1`, “inactive”. For `Cc1cccc(-c2nnc(SCC(=O)N3CCCc4ccccc43)o2)c1`, the Potency entry was “inactive”. Regarding `Cc1nc2c(-c3ccc(F)cc3)c(C)nn2c(C)c1CCC(=O)NCc1ccco1`, the Potency entry was “inactive”. Consider `COc1cc(C(=O)NC(=S)NCc2ccco2)cc(OC)c1OC`, for which the Potency result was “inactive”. The same measure, in the same setting: under `CCOc1ccc(S(=O)(=O)Nc2ccc3oc4c(c3c2)CC(C)CC4)cc1` (configuration not stated) stands “inactive”. `O=S(=O)(NCCc1nnc2ccc(SCc3ccc(Cl)cc3Cl)nn12)c1ccccc1`: the Potency entry is “inactive”. Take `Cc1ccsc1CN(C(=O)c1oc2ccc(Br)cc2c1C)C1CCS(=O)(=O)C1` (configuration not stated): the Potency result is “inactive”.

Take `CCOC(=O)c1c(SCC(=O)Nc2cccc(C)c2C)nc(=O)[nH]c1C`: the Potency entry was “inactive”. As for `COc1cc(C(=O)NCC(c2ccc(Cl)cc2)N2CCOCC2)cc(OC)c1OC` (configuration not stated), the Potency result was “inactive”. As to `CCOC(=O)c1ccc(N2C(=O)c3[nH]nc(-c4ccccc4)c3C2c2ccc(C(C)C)cc2)cc1` (configuration not stated), the Potency entry is “inactive”. On to `Cc1ccc(C)c(Cn2c(=O)n(CCC(=O)NCc3ccc4c(c3)OCO4)c(=O)c3sccc32)c1`, for which the Potency result was “inactive”. For the compound `CCc1ccc(NC(=O)CSc2nc3c([nH]c4ccccc43)c(=O)n2-c2cccc(OC)c2)cc1`, the Potency entry was “inactive”.

As to `Cc1ccc(S(=O)(=O)N2CCC(C(=O)OCC(=O)N3CC(=O)Nc4ccccc43)CC2)cc1`, the Potency entry is “inactive”. On the same count and under the same terms, under `COc1ccc(CCNC(=O)C(=O)NCc2ccccc2C)cc1OC` stands “inactive”; under `CCOC(=O)c1c(-c2ccccc2)oc2cc(Br)c(O)c(C=O)c12`, 15.8 µM (active); under `COc1ccc(OC)c(NC(=O)/C=C/c2ccc(C)o2)c1`, 50.1 µM (active). The same measure, in the same setting: as for `COc1ccc(NC(=O)CCc2nnc3n(CC(C)C)c(=O)c4ccccc4n23)cc1OC`, the entry is “inactive”; as for `COC(=O)c1cc(C)sc1NC(=O)CC1Nc2ccccc2NC1=O` (configuration not stated), “inactive”; as for `COc1ccc(OC)c(NC(=O)C2CCN(S(=O)(=O)c3ccc(C)cc3)CC2)c1`, “inactive”. In the case of `Cc1ccc(C(=O)OC2=CC(=O)CC(C)(C)C2)cc1`, the Potency is 44.7 µM (active). For `CCOC(=O)COc1nc(C)cc(C(F)(F)F)c1C#N`, the Potency result was “inactive”. In the case of `COc1ccc(C)cc1NC(=O)CCc1c(C)nn(-c2ccc(N3CCOCC3)nn2)c1C`, the Potency entry is “inactive”. The same measure, in the same setting: as for `c1ccc(CSc2nnc(-c3ccco3)c(-c3ccco3)n2)cc1`, the figure is 2.82 µM (active); as for `CC(C)Cn1c(=O)c2ccccc2n2c(-c3cccc(Cl)c3)nnc12`, “inactive”; as for `COc1ccc2oc(-c3cccc(NC(=O)CSc4ccc(Cl)cc4)c3)nc2c1`, “inactive”. On the same count and under the same terms, as for `O=C(NCC(c1ccco1)N1CCc2ccccc21)c1cccc(F)c1` (configuration not stated), the entry is “inactive”; as for `Cc1cccc(NC(=O)c2ccc(COc3ccccc3[N+](=O)[O-])o2)n1`, “inactive”; as for `CCOC(=O)C1CCCN(C(=O)c2ccc(CS(=O)(=O)c3ccc(Br)cc3)o2)C1` (configuration not stated), 20 µM (active). Same read-out and setting: under `COC(=O)c1ccccc1SC1CC(=O)N(c2cccc(C)c2)C1=O` (configuration not stated) stands 50.1 µM (active); under `Cc1cc(C)nc(N(C#N)CC(=O)Nc2ccccc2)n1`, “inactive”.

In the case of `O=C(O)CCn1cc(C=C2C(=O)NC(=S)NC2=O)c(-c2cccc(Br)c2)n1`, the Potency was 31.6 µM (active). Same read-out and setting: as for `O=C(CCCOc1ccccc1)NCc1ccco1`, the entry is “inactive”. Still for that read-out and setting: as for `Cc1c(Cl)cccc1NC(=O)N1CCN(C(=O)c2nsc3ccccc23)CC1`, the entry is “inactive”. Still for that read-out and setting: as for `COc1ccc(/C=C2/SC(=O)N(CCCCCC(=O)Nc3ccccc3C(=O)O)C2=S)cc1`, the entry is “inactive”; as for `CCn1cc(C(=O)N(C)Cc2ccccc2)c(=O)c2cc(S(=O)(=O)N3CCCCCC3)ccc21`, “inactive”; as for `CCC(=O)N1CCc2cc(Br)cc(S(=O)(=O)CCC(=O)NCCc3ccc(OC)c(OC)c3)c21`, “inactive”. Consider `CCOc1ccccc1NC(=O)CCn1cnnn1`, for which the Potency result is “inactive”.

`CCCCc1nn2c(=O)cc(COC(=O)c3cccc(NC(=O)COc4ccccc4)c3)nc2s1`: the Potency entry is “inactive”.

Turning to `Cc1cc(NC(=O)CS(=O)(=O)c2cn(C)c3ccccc23)no1`, the Potency was 28.2 µM (active). Same read-out and setting: under `COc1ccc(NC(=O)c2sc3nc(-c4cc5cccc(OC)c5oc4=O)[nH]c(=O)c3c2C)cc1` stands “inactive”.
